Measurements taken from the supplement of paper PMC6555819.

Legend:
Test in all cases: PBM binding z-score (relative to random genomic background probes); higher = stronger binding; sequences stand for … in GC…GCGATTGACAGCGTAGAATGAAGG
[1] = test system: RARb homodimer (NR concentration 270 nM)
Procedure, shortened: (§1)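 Random background probes are the reference for binding z-scores. These scores derive from regression-normalized fluorescence on custom Agilent 4×180K protein-binding microarrays incubated 1 h with ligand-free nuclear receptor dimers. Binding was detected with antibodies against each partner (one per run).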

[2] = test system: RARg:RXRa (NR concentration 270 nM, RXRa partner concentration 90 nM)
Procedure, shortened: as §1

[3] = test system: RARg homodimer (NR concentration 270 nM)
Procedure, shortened: as §1

[4] = test system: RXRa DBDmut IVT, anti-RXR (DBD mutation: RXRa K156A/R161A, NR concentration 90 nM)
Procedure, shortened: as §1

[5] = test system: RXRa homodimer (NR concentration 180 nM)
Procedure, shortened: as §1

[6] = test system: THRa:RXRa (NR concentration 90 nM, RXRa partner concentration 90 nM)
Procedure, shortened: as §1

[7] = test system: THRa homodimer (NR concentration 90 nM)
Procedure, shortened: as §1

[8] = test system: VDR:RXRa (NR concentration 270 nM, RXRa partner concentration 90 nM)
Procedure, shortened: as §1

[9] = test system: VDR homodimer (NR concentration 270 nM)
Procedure, shortened: as §1

Sequence	PBM binding z-score [1]	PBM binding z-score [2]	PBM binding z-score [3]	PBM binding z-score [4]	PBM binding z-score [5]	PBM binding z-score [6]	PBM binding z-score [7]	PBM binding z-score [8]	PBM binding z-score [9]
ATCTCTAGGTAAGGTTCAGTGAAAGATCGATAGA	0.959	0.973	1.03	1.35	0.69	0.888	0.39	1.33	2.32
CCGACTGGGGCAGAGAGGTTACCATACCATCCGG	1.54	1.33	1.2	-0.642	1.23	1.02	-0.309	1.73	0.35
AGTCAAAGTTCATCTAAGTAACGTAAGATATGCT	3.78	5.58	6.53	4.81	5.21	2.57	-0.213	4.76	4.88
CGTCCAAGGTCATAGGAGGTCAGTGAGGACAGAT	5.13	6.73	7.15	4.28	6.16	5.22	4.53	7.07	5.81
CCTACAGGGCCACGAAAGGTCATTGATTCAGTGA	5.01	5.13	5.03	0.833	5.27	4.25	0.829	4.61	2.2
GCGACTGGGGCGAAGCAGGTTACCATAAGGTTGG	0.22	-0.0926	-0.296	-1.11	0.0577	1.5	-0.185	-0.549	-0.569
TGAATGAGGTTATAAGATCAGGGAACGTTGCAAA	0.0745	1.3	0.836	0.756	1.86	1.71	-0.0262	0.749	0.362
AGTCAAAGTTCAGGACGAGGTAACGTAAAGCACG	3.25	4.81	4.53	2.83	2.9	3.87	1.81	2.85	2.08
ATCGAAAGGTCGTGAGTTGAGTATACAGAAAGGC	2.4	4.08	3.7	1.49	4.88	2.32	0.26	3.51	1.49
TCTTGTAGCTCAAAGGTTAAGAAAGCCGAAGCCT	1.26	1.16	0.435	0.364	1.82	1.05	-0.771	0.581	-0.151
CAGCCTAGATCAGGGCCAGTATAGGAGGAACGTT	-0.147	-0.262	-0.227	-0.728	-0.559	-0.634	-0.417	-0.746	-0.384
CAAACTAGGTGACAGAGGTCAAAGTCCGTGCGTA	4.61	5.54	4.74	2.18	6.14	4.15	1.75	6.42	4.09
ATCGAAAGGTCGAACGTGAGTATACCCACCCGAA	2.3	3.98	3.79	1.83	4.08	1.89	-0.12	2.88	0.989
CTCGTAAGGTCGTGCTCAGGTGAGTATACCAAAC	2.05	3.84	2.77	2.39	2.68	4.18	2.99	2.61	1.5
ATACCAAGGTGGTCGTGAGGTCGTTGATACTAAC	1.63	1.25	0.566	0.422	1.53	3.02	2.64	2.79	3.47
GCTAGCAGGCCATCTGGGTCACTCAATGACGGGC	1.99	1.2	1.84	-0.462	0.806	1.62	0.249	1.04	0.262
